Tests used:
Settings in all cases: Compound Concentration (nM):1000
CDK3 = system: CDK3
CDK4-cyclinD1 = system: CDK4-cyclinD1
CDK4-cyclinD3 = system: CDK4-cyclinD3
CDK4 = system: CDK4
CDK5 = system: CDK5
CDK7 = system: CDK7
CDK8 = system: CDK8
CDK9 = system: CDK9
CDKL1 = system: CDKL1
CDKL2 = system: CDKL2
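Note: KINOMEscan scanMAX binding as percent activity remaining versus control; lower means stronger binding.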

Cl.O=C(Nc1ccc(Oc2ccc3[nH]c(NC(=O)c4ccccc4)nc3c2)cc1)Nc1cc(C(F)(F)F)ccc1F [GW709042A]
Percent Control (CDK3): 100% | Percent Control (CDK4-cyclinD1): 92% | Percent Control (CDK4-cyclinD3): 100% | Percent Control (CDK4): 84% | Percent Control (CDK5): 100% | Percent Control (CDK7): 32% | Percent Control (CDK8): 54% | Percent Control (CDK9): 81% | Percent Control (CDKL1): 92% | Percent Control (CDKL2): 69%

COc1cc(/C=N/Nc2ncnc3[nH]ncc23)ccc1O [GW578748X]
Percent Control (CDK3): 100% | Percent Control (CDK4-cyclinD1): 79% | Percent Control (CDK4-cyclinD3): 100% | Percent Control (CDK4): 92% | Percent Control (CDK5): 84% | Percent Control (CDK7): 70% | Percent Control (CDK8): 83% | Percent Control (CDK9): 100% | Percent Control (CDKL1): 52% | Percent Control (CDKL2): 100%

COc1cc2ncn(-c3cc(O[C@H](C)c4ccccc4Cl)c(C(N)=O)s3)c2cc1OC [GSK237701A]
Percent Control (CDK3): 100% | Percent Control (CDK4-cyclinD1): 81% | Percent Control (CDK4-cyclinD3): 100% | Percent Control (CDK4): 86% | Percent Control (CDK5): 100% | Percent Control (CDK7): 76% | Percent Control (CDK8): 48% | Percent Control (CDK9): 100% | Percent Control (CDKL1): 94% | Percent Control (CDKL2): 86%

CCc1ccc(Oc2nccc(-c3c(-c4ccc(F)cc4)ncn3C3CCNCC3)n2)cc1 [SB-242719]
Percent Control (CDK3): 100% | Percent Control (CDK4-cyclinD1): 94% | Percent Control (CDK4-cyclinD3): 76% | Percent Control (CDK4): 91% | Percent Control (CDK5): 100% | Percent Control (CDK7): 88% | Percent Control (CDK8): 86% | Percent Control (CDK9): 100% | Percent Control (CDKL1): 86% | Percent Control (CDKL2): 96%

COc1cccc(-c2c[nH]c3c(N/N=C/c4ccncc4)ncnc23)c1 [GW814408X]
Percent Control (CDK3): 67% | Percent Control (CDK4-cyclinD1): 26% | Percent Control (CDK4-cyclinD3): 25% | Percent Control (CDK4): 100% | Percent Control (CDK5): 82% | Percent Control (CDK7): 2.2% | Percent Control (CDK8): 100% | Percent Control (CDK9): 65% | Percent Control (CDKL1): 15% | Percent Control (CDKL2): 26%

NS(=O)(=O)c1ccc(N/N=C2\C(=O)Nc3ccc(Cl)cc32)cc1 [GW280670X]
Percent Control (CDK3): 100% | Percent Control (CDK4-cyclinD1): 77% | Percent Control (CDK4-cyclinD3): 100% | Percent Control (CDK4): 100% | Percent Control (CDK5): 100% | Percent Control (CDK7): 100% | Percent Control (CDK8): 100% | Percent Control (CDK9): 100% | Percent Control (CDKL1): 96% | Percent Control (CDKL2): 78%

CC1=C(C(=O)Nc2ccc3[nH]ncc3c2)C(c2ccc(Cl)c(Cl)c2)CC(=O)N1 (centres unmarked) [GSK299115A]
Percent Control (CDK3): 100% | Percent Control (CDK4-cyclinD1): 74% | Percent Control (CDK4-cyclinD3): 100% | Percent Control (CDK4): 80% | Percent Control (CDK5): 100% | Percent Control (CDK7): 83% | Percent Control (CDK8): 47% | Percent Control (CDK9): 100% | Percent Control (CDKL1): 96% | Percent Control (CDKL2): 80%

COc1cc(N2CCN(C(C)C)CC2)ccc1Nc1nc(Nc2ccc(F)cc2C(=O)NC[C@@H](O)CO)c2cc[nH]c2n1 [GSK1392956A]
Percent Control (CDK3): 100% | Percent Control (CDK4-cyclinD1): 85% | Percent Control (CDK4-cyclinD3): 100% | Percent Control (CDK4): 89% | Percent Control (CDK5): 100% | Percent Control (CDK7): 93% | Percent Control (CDK8): 100% | Percent Control (CDK9): 100% | Percent Control (CDKL1): 100% | Percent Control (CDKL2): 100%

CN1CCN(C(=O)c2ccc(NC(=O)Nc3ccc(N(C)c4ccnc(Nc5ccc(CS(C)(=O)=O)cc5)n4)cc3)cc2)CC1.Cl [GW830263A]
Percent Control (CDK3): 100% | Percent Control (CDK4-cyclinD1): 77% | Percent Control (CDK4-cyclinD3): 89% | Percent Control (CDK4): 83% | Percent Control (CDK5): 91% | Percent Control (CDK7): 61% | Percent Control (CDK8): 85% | Percent Control (CDK9): 69% | Percent Control (CDKL1): 73% | Percent Control (CDKL2): 1.7%

NS(=O)(=O)c1ccc(N/N=C2\C(=O)Nc3ccc(-c4cnco4)cc32)cc1 [GW276655]
Percent Control (CDK3): 47% | Percent Control (CDK4-cyclinD1): 29% | Percent Control (CDK4-cyclinD3): 31% | Percent Control (CDK4): 94% | Percent Control (CDK5): 81% | Percent Control (CDK7): 32% | Percent Control (CDK8): 100% | Percent Control (CDK9): 93% | Percent Control (CDKL1): 39% | Percent Control (CDKL2): 49%

CCn1c(-c2nonc2N)nc2c(C#CC(C)(C)O)nc(OCCNC)cc21.Cl [GSK949675]
Percent Control (CDK3): 100% | Percent Control (CDK4-cyclinD1): 100% | Percent Control (CDK4-cyclinD3): 92% | Percent Control (CDK4): 100% | Percent Control (CDK5): 85% | Percent Control (CDK7): 88% | Percent Control (CDK8): 100% | Percent Control (CDK9): 100% | Percent Control (CDKL1): 90% | Percent Control (CDKL2): 100%

CCS(=O)(=O)c1ccc(OC)c(Nc2ncc(-c3cccc(OC)c3)o2)c1 [GW580509X]
Percent Control (CDK3): 100% | Percent Control (CDK4-cyclinD1): 93% | Percent Control (CDK4-cyclinD3): 93% | Percent Control (CDK4): 99% | Percent Control (CDK5): 100% | Percent Control (CDK7): 84% | Percent Control (CDK8): 100% | Percent Control (CDK9): 100% | Percent Control (CDKL1): 98% | Percent Control (CDKL2): 98%

CC(C)COC(=O)c1ccc2c(c1)/C(=C/Nc1ccc(S(N)(=O)=O)cc1)C(=O)N2 [GW416981X]
Percent Control (CDK3): 42% | Percent Control (CDK4-cyclinD1): 3.8% | Percent Control (CDK4-cyclinD3): 13% | Percent Control (CDK4): 91% | Percent Control (CDK5): 36% | Percent Control (CDK7): 3.7% | Percent Control (CDK8): 86% | Percent Control (CDK9): 100% | Percent Control (CDKL1): 52% | Percent Control (CDKL2): 24%

NS(=O)(=O)c1ccc(Nc2ncc(-c3ccccc3)o2)cc1 [GW572399X]
Percent Control (CDK3): 100% | Percent Control (CDK4-cyclinD1): 60% | Percent Control (CDK4-cyclinD3): 88% | Percent Control (CDK4): 95% | Percent Control (CDK5): 100% | Percent Control (CDK7): 21% | Percent Control (CDK8): 93% | Percent Control (CDK9): 100% | Percent Control (CDKL1): 80% | Percent Control (CDKL2): 65%

COc1ccc(COc2ccc(Cc3cnc(N)nc3N)cc2OC)cc1 [GW632580X]
Percent Control (CDK3): 100% | Percent Control (CDK4-cyclinD1): 99% | Percent Control (CDK4-cyclinD3): 93% | Percent Control (CDK4): 94% | Percent Control (CDK5): 93% | Percent Control (CDK7): 100% | Percent Control (CDK8): 100% | Percent Control (CDK9): 100% | Percent Control (CDKL1): 82% | Percent Control (CDKL2): 100%

COc1cc2ncnc(Nc3ccc4c(cnn4Cc4ccccc4)c3)c2cc1OC.Cl [GW282449A]
Percent Control (CDK3): 100% | Percent Control (CDK4-cyclinD1): 100% | Percent Control (CDK4-cyclinD3): 100% | Percent Control (CDK4): 100% | Percent Control (CDK5): 100% | Percent Control (CDK7): 100% | Percent Control (CDK8): 100% | Percent Control (CDK9): 100% | Percent Control (CDKL1): 100% | Percent Control (CDKL2): 95%

COc1ccc2cc(-c3c(-c4ccncc4)nc(-c4ccc(S(C)(=O)=O)cc4C)n3C)ccc2c1 [SB-633825]
Percent Control (CDK3): 100% | Percent Control (CDK4-cyclinD1): 68% | Percent Control (CDK4-cyclinD3): 90% | Percent Control (CDK4): 91% | Percent Control (CDK5): 95% | Percent Control (CDK7): 85% | Percent Control (CDK8): 78% | Percent Control (CDK9): 74% | Percent Control (CDKL1): 87% | Percent Control (CDKL2): 100%

COc1ccccc1-c1cc(/C=C2\C(=O)Nc3ncc(Br)cc32)cc(Br)c1O [GW442130X]
Percent Control (CDK3): 100% | Percent Control (CDK4-cyclinD1): 88% | Percent Control (CDK4-cyclinD3): 95% | Percent Control (CDK4): 100% | Percent Control (CDK5): 99% | Percent Control (CDK7): 89% | Percent Control (CDK8): 71% | Percent Control (CDK9): 97% | Percent Control (CDKL1): 100% | Percent Control (CDKL2): 96%

C/C(Nc1ccc(S(N)(=O)=O)cc1)=C1/C(=O)Nc2ccccc21 [GW335962X]
Percent Control (CDK3): 100% | Percent Control (CDK4-cyclinD1): 29% | Percent Control (CDK4-cyclinD3): 64% | Percent Control (CDK4): 100% | Percent Control (CDK5): 100% | Percent Control (CDK7): 74% | Percent Control (CDK8): 78% | Percent Control (CDK9): 100% | Percent Control (CDKL1): 85% | Percent Control (CDKL2): 82%

COc1cc(C=NNc2ncnc3c2cnn3-c2ccccc2)ccc1O [GW513184X]
Percent Control (CDK3): 97% | Percent Control (CDK4-cyclinD1): 89% | Percent Control (CDK4-cyclinD3): 81% | Percent Control (CDK4): 100% | Percent Control (CDK5): 64% | Percent Control (CDK7): 4% | Percent Control (CDK8): 100% | Percent Control (CDK9): 100% | Percent Control (CDKL1): 80% | Percent Control (CDKL2): 22%

— PMC7826789 (International Journal of Molecular Sciences, 2021)
